Test results taken from PubChem BioAssay AID651774 (Broad Institute, 2012).
Measured potencies and affinities stand elsewhere. Activity calls are given as the source filed them. How the calls were made is not given here.

experiment: HeLa cell viability loss – 24 h, dry powder, cytotoxicity control, dose response (AID 651774); conditions: CellTiter-Glo ATP luminescence; series mostly up to 35 µM; activity change, negative = cytotoxicity: at the top concentration

Row | SMILES | activity change, negative = cytotoxicity
1 | O=C(Cc1ccc(OC(F)(F)F)cc1)NC1CCCC1 | 5.09% (inactive)
2 | O=C(Cc1cccc(OC(F)(F)F)c1)NC1CCCC1 | -1.72% (inactive)
3 | O=C(Cc1cccnc1)NC1CCCC1 | 10.9% (inactive)
4 | O=C(Cc1ccc(-c2ccccc2)cc1)NC1CCNCC1 | -0.852% (inactive)
5 | O=C(Cc1ccc(-c2ccccc2)cc1)N1CCC(F)(F)CC1 | 11.8% (inactive)
6 | FC(F)(F)c1ccc(CNc2nn[nH]n2)cc1 | 1.22% (inactive)
7 | CCC(C)NC(=O)Cc1ccc(-c2ccccc2)cc1 (stereo not drawn) | -13.7% (inactive)
8 | O=C(Cc1ccccc1OC(F)(F)F)NC1CCCC1 | -4.41% (inactive)
9 | Cc1cccc(CC(=O)NC2CCCC2)c1 | -17.9% (inactive)
10 | COc1ccccc1CC(=O)NC1CCCC1 | -4.73% (inactive)
11 | CC(C)c1ccc(CNc2nnnn2C)cc1 | -2.45% (inactive)
12 | CN(C(=O)Cc1ccc(-c2ccccc2)cc1)C1CCCC1 | -9.17% (inactive)
13 | O=C(Cc1ccc(C(F)(F)F)cc1)NC1CCCC1 | -3.86% (inactive)
14 | Cn1nnnc1NCc1ccc(N2CCCC2)cc1 | -3.44% (inactive)
15 | CCn1nnc(NCc2ccccc2)n1 | 14% (inactive)
16 | CC(C)c1ccc(CNc2nn[nH]n2)cc1 | -3.7% (inactive)
17 | O=C(Nc1nnc(-c2ccc3c(c2)OCCO3)o1)C1CCCCC1 | -9.17% (inactive)
18 | O=C(Cc1cccc(F)c1)NC1CCCC1 | -2.5% (inactive)
19 | O=C(Cc1cccc(-c2ccccc2)c1)NC1CCCC1 | -4.43% (inactive)
20 | CC(C)NC(=O)Cc1ccc(-c2ccccc2)cc1 | -0.68% (inactive)
21 | O=C(Cc1ccccc1I)NC1CCCC1 | -0.327% (inactive)
22 | O=C(CCc1ccc(-c2ccccc2)cc1)NC1CCCC1 | -9.26% (inactive)
23 | CC(C)(C)OC(=O)N1CCC(NC(=O)Cc2ccc(-c3ccccc3)cc2)CC1 | 2.47% (inactive)
24 | O=C(Cc1ccc(-c2ccccc2)cc1)N1CC(F)(F)C1 | 1.81% (inactive)
25 | O=C(Cc1ccc(-c2ccccc2)cc1)N1CCCC1 | 10.1% (inactive)
26 | O=C(Cc1ccccc1C(F)(F)F)NC1CCCC1 | 5.34% (inactive)
27 | O=C(Cc1ccc(-c2cccnc2)cc1)NC1CCCC1 | -4.99% (inactive)
28 | CS(=O)(=O)c1ccc(CC(=O)NC2CCCC2)cc1 | 0.072% (inactive)
